Experimental data as given in PubChem BioAssay (NCATS).
Results filed as inconclusive are left out. The source made the active and inactive calls. Calls follow the shape of the dose curve; as a rule, active = well fitted inhibition curve with a large enough effect; inconclusive = small, poorly fitted or top-dose-only effect; inactive = flat fitted curve, though single readings scatter.

Assays:
Assay in all cases: qHTS profiling for inhibitors of Plasmodium falciparum proliferation (AID 504749); also: nearly all actives have a fitted effect of over 60% in size
Details in all cases: P. falciparum in erythrocytes, SYBR Green DNA, 72 h; series mostly up to 28.7 µM
[1] = system: CP256
How it was run: (§1)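 Readout was DNA-dye fluorescence from lysed cultures, ex 485/em 535 nm. Parasitized red cells had grown 72 h with compound; data scaled between 0.29 uM artemisinin and DMSO wells and corrected using vehicle-only plates.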

[2] = system: CP260
How it was run: as §1

[3] = system: CP262
How it was run: as §1

[4] = system: CP265
How it was run: as §1

[5] = system: CP266
How it was run: as §1

[6] = system: CP268
How it was run: as §1

[7] = system: CP269
How it was run: as §1

[8] = system: CP286
How it was run: as §1

[9] = system: CP291
How it was run: as §1

[10] = system: CP297
How it was run: as §1

Measured: Potency
Potency is read from the fitted curve at half-maximal effect.

c1ccc2c(c1)sc1ccccc12
inactive: all assays above

Nc1nc(N)nc(NC2CC2)n1
inactive: all assays above

Clc1ccc2c(c1)C(c1ccccc1)=NCc1nncn1-2
inactive: all assays above

NC(=O)CS(=O)C(c1ccccc1)c1ccccc1 (stereo not drawn)
inactive: all assays above

O=C1Nc2ccc(Cl)cc2C(c2ccccc2)=NC1O (stereo not drawn)
inactive: all assays above

COP(=S)(OC)Oc1ccc(S(=O)(=O)N(C)C)cc1
inactive: all assays above

C[C@](O)(CS(=O)(=O)c1ccc(F)cc1)C(=O)Nc1ccc(C#N)c(C(F)(F)F)c1
inactive: all assays above

NCCc1ccc(O)cc1
inactive: all assays above

CNC(C)(C)Cc1ccccc1
inactive: all assays above

O=C(O)CCCc1ccc(N(CCCl)CCCl)cc1
inactive: all assays above

Oc1ccc(Cl)cc1
inactive: all assays above

CCC1(c2ccccc2)C(=O)N(COC)C(=O)N(COC)C1=O
inactive: all assays above

O=c1oc2ccccc2c(O)c1Cc1c(O)c2ccccc2oc1=O
inactive: all assays above

CC(C)=CC1C(C(=O)OCN2C(=O)C3=C(CCCC3)C2=O)C1(C)C (stereo not drawn)
inactive: all assays above

CCC(C)(C)c1ccc(O)cc1
inactive: all assays above

COP(=S)(OC)Oc1ccc(SC)c(C)c1
not listed: [9]
inactive: all other assays above

C[C@]12CCC(=O)C=C1CC[C@@H]1[C@@H]2CC[C@]2(C)C(=O)CC[C@@H]12
inactive: all assays above

O=C1CN=C(c2ccccc2)c2cc([N+](=O)[O-])ccc2N1
inactive: all assays above

Nc1ccc([As](=O)(O)O)cc1
inactive: all assays above

CC(C)NC(C)C
inactive: all assays above

CN1C(=O)NC(=O)C(C)(C2=CCCCC2)C1=O (stereo not drawn)
inactive: all assays above

CN1C(=O)COc2c(C(=O)NC3CN4CCC3CC4)cc(Cl)cc21 (stereo not drawn)
inactive: all assays above

Clc1ccc(C(c2ccc(Cl)cc2)C(Cl)(Cl)Cl)cc1
not listed: [10]
inactive: all other assays above

O=C1OC(c2ccc(O)c(S(=O)(=O)O)c2)(c2ccc(O)c(S(=O)(=O)O)c2)c2c(Br)c(Br)c(Br)c(Br)c21
inactive: all assays above

O=c1[nH]oc2c1CCNC2
inactive: all assays above

CCCCCCC(=O)CCCCCC/C=C/C[C@@H](O)[C@H](O)[C@@](N)(CO)C(=O)O
inactive: all assays above

CN1C(=O)CC(=O)N(c2ccccc2)c2cc(Cl)ccc21
inactive: all assays above

C[C@]12CC[C@@H]3c4ccc(OC(=O)N(CCCl)CCCl)cc4CC[C@H]3[C@@H]1CC[C@@H]2O
inactive: all assays above

COc1c2c(cc3c1OCO3)CCN(C)C2
inactive: all assays above

CN1C(=O)CCS(=O)(=O)C1c1ccc(Cl)cc1 (stereo not drawn)
inactive: all assays above

CCC1(CC)C(=O)C=CNC1=O
not listed: [5]
inactive: all other assays above

C=CCN1C[C@H](C)N([C@H](c2ccc(C(=O)N(CC)CC)cc2)c2cccc(OC)c2)C[C@H]1C
inactive: [5] | [6] | [7] | [9]

CCCCCCCCCC(=O)O[C@H]1CC[C@H]2[C@@H]3CCC4=CC(=O)CC[C@@H]4[C@H]3CC[C@]12C
not listed: [2] | [8]
inactive: all other assays above

NC(=O)c1cc([N+](=O)[O-])cc([N+](=O)[O-])c1
inactive: [1] | [5] | [6] | [8] | [9] | [10]

O=C1c2ccccc2C(=O)C1C(=O)C(c1ccccc1)c1ccccc1
not listed: [2]
inactive: all other assays above

CN1C(=O)C(O)N=C(c2ccccc2)c2cc(Cl)ccc21 (stereo not drawn)
not listed: [5]
inactive: all other assays above

Cc1ncsc1CCCl
not listed: [9]
inactive: all other assays above

Clc1cccc(SC2CCNCC2)n1
not listed: [9]
inactive: all other assays above

NNc1ccccc1
not listed: [9]
inactive: all other assays above

COC1CC(=C(c2cccs2)c2cccs2)C[N+](C)(C)C1 (stereo not drawn)
active: [1] 4.47 µM | [2] 5.62 µM | [4] 4.47 µM | [7] 10.7 µM | [8] 11.2 µM

O=C1Nc2ccc(Cl)cc2C(c2ccccc2Cl)=NC1O (stereo not drawn)
not listed: [3]
inactive: all other assays above

CN1C[C@H](C(=O)N[C@]2(C)O[C@@]3(O)[C@@H]4CCCN4C(=O)[C@H](Cc4ccccc4)N3C2=O)C=C2c3cccc4[nH]cc(c34)C[C@H]21
active: [1] 4.47 µM | [2] 0.282 µM | [3] 9.53 µM | [4] 0.631 µM | [6] 6.75 µM | [7] 4.26 µM | [8] 0.891 µM | [9] 9.53 µM | [10] 3.38 µM

CC(C)(C)NCC(O)c1ccccc1Cl (stereo not drawn)
active: [10] 13.5 µM
not listed: [2] | [5]
inactive: all other assays above

O=C(N/N=C/c1ccc([N+](=O)[O-])o1)c1cc([N+](=O)[O-])cc([N+](=O)[O-])c1O
active: [1] 0.251 µM | [4] 2.24 µM
